# Data: PubChem BioAssay (NCI)
# Compounds without any hit were thinned out: in the full panel of roughly 79,000, 15% have a hit. A number with no mark means an inactive call. Activity calls are given as the source filed them. Rule as the data show it: active = growth inhibition above about 70%; inactive = the rest.
# What was measured:
# [1] = NCI Yeast Anticancer Drug Screen. Data for the rad52 strain (AID 147);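 also: 0% = growth of vehicle-treated control cultures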; conditions: S. cerevisiae rad52 mutant growth inhibition, active compounds read high
# Method in brief: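 Screen used a yeast mutant impaired in DNA repair. After compound exposure, growth was measured. Values reflect inhibition compared with vehicle-treated cells.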
# [2] = NCI Yeast Anticancer Drug Screen. Data for the wt1 strain (AID 149);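 also: 0% = growth of vehicle-treated wt1 cultures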; conditions: S. cerevisiae wt1 strain (SPY 50644) growth inhibition, active compounds read high
# Method in brief: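 Readout: yeast growth inhibition, normalised to vehicle controls, in the wt1 strain exposed to test compounds.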
# [3] = NCI Yeast Anticancer Drug Screen. Data for the rad50EPP+ strain (AID 151);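 also: 0% = growth of vehicle-treated control cultures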; conditions: S. cerevisiae rad50 mutant strain, active compounds read high
# Method in brief: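 Exposing the rad50EPP+ strain to each compound, growth was compared with vehicle-only cultures to give inhibition.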
# [4] = NCI Yeast Anticancer Drug Screen. Data for the mgt1 strain (AID 153); conditions: S. cerevisiae mgt1 mutant growth inhibition, active compounds read high
# Method in brief: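 Genetically defined yeast (mgt1) treated with compound; inhibition of growth expressed against vehicle-treated controls.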
# [5] = NCI Yeast Anticancer Drug Screen. Data for the rad50 strain (AID 155);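 also: 0% = growth of vehicle-only cultures of the same strain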; conditions: S. cerevisiae rad50 strain growth inhibition, active compounds read high
# Method in brief: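 Compounds were tested on a yeast strain with an engineered DNA damage repair alteration; the reported value is growth inhibition normalised to vehicle treatment.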
# [6] = NCI Yeast Anticancer Drug Screen. Data for the mec2-1 strain (AID 157); conditions: S. cerevisiae mec2-1 strain, active compounds read high
# Method in brief: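 Readout is yeast growth inhibition, normalised to vehicle-treated controls, in the mec2-1 strain exposed to compound.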
# [7] = NCI Yeast Anticancer Drug Screen. Data for the rad14 strain (AID 159);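 also: 0% = growth of vehicle-treated control cultures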; conditions: S. cerevisiae rad14 strain growth inhibition, active compounds read high
# Method in brief: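 Compound-treated yeast with a defined DNA-repair lesion; growth inhibition normalised to vehicle-treated cultures.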
# [8] = NCI Yeast Anticancer Drug Screen. Data for the sgs1 mgt1 strain (AID 161);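 also: 0% = growth of cultures given vehicle only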; conditions: S. cerevisiae sgs1 mgt1 strain, active compounds read high
# Method in brief: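 Yeast cells carrying a defined DNA-repair defect were exposed to test compounds. Growth inhibition was measured relative to vehicle-treated controls.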
# [9] = NCI Yeast Anticancer Drug Screen. Data for the CLN2oe strain (AID 163);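 also: 0% = growth of vehicle-only control cultures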; conditions: S. cerevisiae CLN2oe strain, active compounds read high
# Method in brief: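 Values reflect how much compound exposure reduced yeast growth, referenced to vehicle-exposed cells. Assay organism is a strain with a defined genetic change affecting cell-cycle control.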
# [10] = NCI Yeast Anticancer Drug Screen. Data for the cln2 rad14 strain (AID 165);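 also: 0% = growth equal to vehicle treated cultures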; conditions: S. cerevisiae cln2 rad14 strain, active compounds read high
# Method in brief: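 Relative to vehicle controls, growth inhibition of compound-treated cln2 rad14 yeast was recorded.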
# [11] = NCI Yeast Anticancer Drug Screen. Data for the bub3 strain (AID 167); conditions: S. cerevisiae bub3 mutant strain, active compounds read high
# Method in brief: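 Growth of a checkpoint-deficient yeast mutant is measured after compound exposure. Values represent inhibition relative to vehicle.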
# [12] = NCI Yeast Anticancer Drug Screen. Data for the wt2 strain (AID 169);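 also: 0% = growth of vehicle-treated yeast cultures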; conditions: S. cerevisiae wt2 strain growth inhibition, active compounds read high
# Method in brief: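 Values express reduction in yeast growth under compound treatment, referenced to vehicle-treated cells.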
# [13] = NCI Yeast Anticancer Drug Screen. Data for the mlh1 strain (AID 171);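 also: 0% = growth of vehicle-treated control cultures of the same strain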; conditions: S. cerevisiae mlh1 strain growth inhibition, active compounds read high
# Method in brief: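 Steps: expose the defined-mutant yeast strain to compound; expose a parallel culture to vehicle; measure growth; express compound effect as inhibition relative to the vehicle culture.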
# [14] = NCI Yeast Anticancer Drug Screen. Data for the sgs1 strain (AID 173);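 also: 0% = growth of vehicle-only control cultures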; conditions: S. cerevisiae sgs1 mutant, active compounds read high
# Method in brief: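 Treat defined-mutant yeast with compound; measure growth; calculate inhibition relative to vehicle-treated cells.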
# [15] = NCI Yeast Anticancer Drug Screen. Data for the mlh1 rad18 strain (AID 175); conditions: S. cerevisiae mlh1 rad18 strain growth inhibition, active compounds read high
# Method in brief: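 Test agents were incubated with a yeast strain of defined genotype (DNA damage repair defect). Inhibition of growth was derived by comparison with vehicle-exposed cultures.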
# [16] = NCI Yeast Anticancer Drug Screen. Data for the rad18 strain (AID 177); conditions: S. cerevisiae rad18 mutant growth inhibition, active compounds read high
# Method in brief: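 A genetically defined yeast mutant impaired in DNA damage repair was treated with test compounds, then its growth was measured against cultures receiving vehicle alone.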
# [17] = at 5.0 µM (retest, dose inferred, filed as 0.5)
# [18] = at 50.0 µM (retest, dose inferred, filed as 5.0)
compound,measurement,setting,value
Cc1cc(O)cc(O)c1N=Nc1ccc([N+](=O)[O-])cc1,growth inhibition,[1]; at 1.2 µM,5%
same,growth inhibition,[1]; at 3.7 µM,12%
same,growth inhibition,[1]; at 11.0 µM,11%
same,growth inhibition,[1]; at 33.0 µM,20%
same,growth inhibition,[1]; at 100.0 µM,32%
same,growth inhibition,[2]; at 1.2 µM,12%
same,growth inhibition,[2]; at 3.7 µM,17%
same,growth inhibition,[2]; at 11.0 µM,21%
same,growth inhibition,[2]; at 33.0 µM,51%
same,growth inhibition,[2]; at 100.0 µM,62%
same,growth inhibition,[3]; at 1.2 µM,18%
same,growth inhibition,[3]; at 3.7 µM,12%
same,growth inhibition,[3]; at 11.0 µM,15%
same,growth inhibition,[3]; at 33.0 µM,22%
same,growth inhibition,[3]; at 100.0 µM,21%
same,growth inhibition,[4]; at 1.2 µM,11%
same,growth inhibition,[4]; at 3.7 µM,15%
same,growth inhibition,[4]; at 11.0 µM,23%
same,growth inhibition,[4]; at 33.0 µM,59%
same,growth inhibition,[4]; at 100.0 µM,64%
same,growth inhibition,[5]; at 1.2 µM,-6%
same,growth inhibition,[5]; at 3.7 µM,2%
same,growth inhibition,[5]; [17],47%
same,growth inhibition,[5]; at 11.0 µM,-1%
same,growth inhibition,[5]; at 33.0 µM,18%
same,growth inhibition,[5]; [18],98% (active)
same,growth inhibition,[5]; at 50.0 µM,70.3% (active)
same,growth inhibition,[5]; at 100.0 µM,31%
same,growth inhibition,[6]; at 1.2 µM,7%
same,growth inhibition,[6]; at 3.7 µM,8%
same,growth inhibition,[6]; [17],54%
same,growth inhibition,[6]; at 11.0 µM,8%
same,growth inhibition,[6]; at 33.0 µM,46%
same,growth inhibition,[6]; [18],95% (active)
same,growth inhibition,[6]; at 50.0 µM,36.1%
same,growth inhibition,[6]; at 100.0 µM,63%
same,growth inhibition,[7]; at 1.2 µM,-18%
same,growth inhibition,[7]; at 3.7 µM,-21%
same,growth inhibition,[7]; at 11.0 µM,-14%
same,growth inhibition,[7]; at 33.0 µM,38%
same,growth inhibition,[7]; at 100.0 µM,61%
same,growth inhibition,[8]; [17],3%
same,growth inhibition,[8]; [18],25%
same,growth inhibition,[8]; at 50.0 µM,46.6%
same,growth inhibition,[9]; at 1.2 µM,24%
same,growth inhibition,[9]; at 3.7 µM,22%
same,growth inhibition,[9]; at 11.0 µM,30%
same,growth inhibition,[9]; at 33.0 µM,42%
same,growth inhibition,[9]; at 100.0 µM,55%
same,growth inhibition,[10]; [17],24%
same,growth inhibition,[10]; [18],72% (active)
same,growth inhibition,[10]; at 50.0 µM,72.7% (active)
same,growth inhibition,[11]; at 1.2 µM,4%
same,growth inhibition,[11]; at 3.7 µM,26%
same,growth inhibition,[11]; [17],16%
same,growth inhibition,[11]; at 11.0 µM,43%
same,growth inhibition,[11]; at 33.0 µM,56%
same,growth inhibition,[11]; [18],49%
same,growth inhibition,[11]; at 50.0 µM,43.1%
same,growth inhibition,[11]; at 100.0 µM,62%
same,growth inhibition,[12]; at 1.2 µM,5%
same,growth inhibition,[12]; at 3.7 µM,11%
same,growth inhibition,[12]; at 11.0 µM,-4%
same,growth inhibition,[12]; at 33.0 µM,26%
same,growth inhibition,[12]; at 100.0 µM,45%
same,growth inhibition,[13]; at 1.2 µM,-10%
same,growth inhibition,[13]; at 3.7 µM,-2%
same,growth inhibition,[13]; at 11.0 µM,-3%
same,growth inhibition,[13]; at 33.0 µM,23%
same,growth inhibition,[13]; at 100.0 µM,33%
same,growth inhibition,[14]; at 1.2 µM,-3%
same,growth inhibition,[14]; at 3.7 µM,-2%
same,growth inhibition,[14]; at 11.0 µM,4%
same,growth inhibition,[14]; at 33.0 µM,32%
same,growth inhibition,[14]; at 100.0 µM,47%
same,growth inhibition,[15]; [17],48%
same,growth inhibition,[15]; [18],99% (active)
same,growth inhibition,[15]; at 50.0 µM,55.8%
same,growth inhibition,[16]; at 1.2 µM,5%
same,growth inhibition,[16]; at 3.7 µM,3%
same,growth inhibition,[16]; at 11.0 µM,8%
same,growth inhibition,[16]; at 33.0 µM,11%
same,growth inhibition,[16]; at 100.0 µM,32%
N#CN1C2CCC1CC(=O)C2,growth inhibition,[1]; at 1.2 µM,-12%
same,growth inhibition,[1]; at 3.7 µM,-32%
same,growth inhibition,[1]; at 11.0 µM,-21%
same,growth inhibition,[1]; at 33.0 µM,-18%
same,growth inhibition,[1]; at 100.0 µM,-21%
same,growth inhibition,[2]; at 1.2 µM,-25%
same,growth inhibition,[2]; at 3.7 µM,-37%
same,growth inhibition,[2]; at 11.0 µM,-46%
same,growth inhibition,[2]; at 33.0 µM,-53%
same,growth inhibition,[2]; at 100.0 µM,-35%
same,growth inhibition,[3]; at 1.2 µM,-25%
same,growth inhibition,[3]; at 3.7 µM,-35%
same,growth inhibition,[3]; at 11.0 µM,-27%
same,growth inhibition,[3]; at 33.0 µM,-43%
same,growth inhibition,[3]; at 100.0 µM,-33%
same,growth inhibition,[4]; at 1.2 µM,-8%
same,growth inhibition,[4]; at 3.7 µM,-10%
same,growth inhibition,[4]; at 11.0 µM,-13%
same,growth inhibition,[4]; at 33.0 µM,-11%
same,growth inhibition,[4]; at 100.0 µM,-8%
same,growth inhibition,[5]; at 1.2 µM,3%
same,growth inhibition,[5]; at 3.7 µM,1%
same,growth inhibition,[5]; [17],66%
same,growth inhibition,[5]; at 11.0 µM,-34%
same,growth inhibition,[5]; at 33.0 µM,-40%
same,growth inhibition,[5]; [18],99% (active)
same,growth inhibition,[5]; at 50.0 µM,66%
same,growth inhibition,[5]; at 100.0 µM,-24%
same,growth inhibition,[6]; at 1.2 µM,-27%
same,growth inhibition,[6]; at 3.7 µM,-36%
same,growth inhibition,[6]; [17],63%
same,growth inhibition,[6]; at 11.0 µM,-54%
same,growth inhibition,[6]; at 33.0 µM,-24%
same,growth inhibition,[6]; [18],84% (active)
same,growth inhibition,[6]; at 50.0 µM,43.6%
same,growth inhibition,[6]; at 100.0 µM,-36%
same,growth inhibition,[7]; at 1.2 µM,-26%
same,growth inhibition,[7]; at 3.7 µM,-23%
same,growth inhibition,[7]; at 11.0 µM,-13%
same,growth inhibition,[7]; at 33.0 µM,-2%
same,growth inhibition,[7]; at 100.0 µM,8%
same,growth inhibition,[8]; [17],-5%
same,growth inhibition,[8]; [18],-5%
same,growth inhibition,[8]; at 50.0 µM,77.4% (active)
same,growth inhibition,[9]; at 1.2 µM,12%
same,growth inhibition,[9]; at 3.7 µM,7%
same,growth inhibition,[9]; at 11.0 µM,-28%
same,growth inhibition,[9]; at 33.0 µM,-27%
same,growth inhibition,[9]; at 100.0 µM,-11%
same,growth inhibition,[10]; [17],50%
same,growth inhibition,[10]; [18],34%
same,growth inhibition,[10]; at 50.0 µM,74.8% (active)
same,growth inhibition,[11]; at 1.2 µM,14%
same,growth inhibition,[11]; at 3.7 µM,23%
same,growth inhibition,[11]; [17],39%
same,growth inhibition,[11]; at 11.0 µM,15%
same,growth inhibition,[11]; at 33.0 µM,27%
same,growth inhibition,[11]; [18],12%
same,growth inhibition,[11]; at 50.0 µM,57.3%
same,growth inhibition,[11]; at 100.0 µM,31%
